Test results reported in publication PMC7862700, “An all-to-all approach to the identification of sequence-specific readers for epigenetic DNA modifications on cytosine”.

How the values were obtained:
Assay in all cases: DAPPL (digital affinity profiling via proximity ligation, sequencing); 10 mM Tris-HCl pH 7.5, 50 mM NaCl, 1 mM DTT, 4% glycerol, room temperature, 30 min; GST-TFs on glutathione beads, 16-mer random dsDNA library, 0.1% formaldehyde crosslink after washing; high values mean tight binding
Details in all cases: protein: recombinant; tags: N-terminal GST; dsDNA, one strand shown
ERF = biological target: T1, ERF (Homo sapiens, UniProt P50548 1-548)
T1 sequence: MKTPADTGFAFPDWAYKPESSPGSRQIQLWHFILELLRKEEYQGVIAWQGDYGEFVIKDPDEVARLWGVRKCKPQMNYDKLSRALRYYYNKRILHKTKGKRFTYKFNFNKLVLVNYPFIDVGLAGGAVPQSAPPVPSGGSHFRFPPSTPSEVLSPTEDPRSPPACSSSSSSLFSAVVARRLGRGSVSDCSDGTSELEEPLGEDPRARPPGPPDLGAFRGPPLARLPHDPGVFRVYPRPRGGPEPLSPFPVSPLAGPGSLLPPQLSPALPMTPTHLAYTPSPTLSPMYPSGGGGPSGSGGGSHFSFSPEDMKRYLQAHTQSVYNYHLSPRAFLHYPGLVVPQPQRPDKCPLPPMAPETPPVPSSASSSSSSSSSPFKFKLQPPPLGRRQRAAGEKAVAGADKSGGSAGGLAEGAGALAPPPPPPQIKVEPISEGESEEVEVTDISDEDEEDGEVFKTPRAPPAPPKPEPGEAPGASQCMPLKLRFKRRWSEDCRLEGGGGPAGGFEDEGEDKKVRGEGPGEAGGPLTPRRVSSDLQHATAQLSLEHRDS
Outline: (§1)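 Yeast served to express human transcription factors as GST fusions, which were then captured on glutathione beads and labelled with DNA barcodes. Pooled with a tag-only sample, they were incubated with 200 nmole of a 16-mer random double-stranded DNA library for 30 min at room temperature in Tris/NaCl/DTT/glycerol buffer, washed, crosslinked with 0.1% formaldehyde, ligated by proximity, amplified by PCR and sequenced. Dividing each hexamer's read frequency for a factor by its frequency for the tag-only sample gives the binding signal.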

ETV3L = biological target: T2, ETV3L (Homo sapiens, UniProt Q6ZN32 1-361)
T2 sequence: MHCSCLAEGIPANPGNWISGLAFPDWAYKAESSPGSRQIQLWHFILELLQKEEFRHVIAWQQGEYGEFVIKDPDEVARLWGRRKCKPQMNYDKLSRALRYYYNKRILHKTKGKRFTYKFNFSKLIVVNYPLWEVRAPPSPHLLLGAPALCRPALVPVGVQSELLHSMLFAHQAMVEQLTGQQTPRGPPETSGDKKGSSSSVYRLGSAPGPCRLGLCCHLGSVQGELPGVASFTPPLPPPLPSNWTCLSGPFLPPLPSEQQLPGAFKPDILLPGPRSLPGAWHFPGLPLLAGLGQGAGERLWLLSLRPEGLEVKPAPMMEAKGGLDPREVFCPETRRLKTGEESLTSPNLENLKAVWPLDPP
Outline: as §1

ETS2 = biological target: T3, ETS2 (Homo sapiens, UniProt P15036 1-469)
T3 sequence: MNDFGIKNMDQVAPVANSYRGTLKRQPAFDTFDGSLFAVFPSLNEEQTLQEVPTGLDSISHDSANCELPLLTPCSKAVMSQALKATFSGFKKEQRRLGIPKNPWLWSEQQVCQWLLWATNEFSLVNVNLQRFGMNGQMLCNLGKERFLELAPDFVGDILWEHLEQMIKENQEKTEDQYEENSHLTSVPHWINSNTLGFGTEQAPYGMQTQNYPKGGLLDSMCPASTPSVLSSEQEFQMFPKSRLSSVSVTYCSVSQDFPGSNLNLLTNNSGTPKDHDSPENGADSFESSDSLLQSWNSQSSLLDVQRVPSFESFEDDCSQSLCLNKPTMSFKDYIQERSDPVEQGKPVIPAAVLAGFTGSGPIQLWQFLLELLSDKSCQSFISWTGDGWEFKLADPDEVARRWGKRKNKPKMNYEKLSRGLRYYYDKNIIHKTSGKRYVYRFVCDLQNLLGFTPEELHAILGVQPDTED
Outline: as §1

SPDEF = biological target: T4, SPDEF (Homo sapiens, UniProt O95238 1-335)
T4 sequence: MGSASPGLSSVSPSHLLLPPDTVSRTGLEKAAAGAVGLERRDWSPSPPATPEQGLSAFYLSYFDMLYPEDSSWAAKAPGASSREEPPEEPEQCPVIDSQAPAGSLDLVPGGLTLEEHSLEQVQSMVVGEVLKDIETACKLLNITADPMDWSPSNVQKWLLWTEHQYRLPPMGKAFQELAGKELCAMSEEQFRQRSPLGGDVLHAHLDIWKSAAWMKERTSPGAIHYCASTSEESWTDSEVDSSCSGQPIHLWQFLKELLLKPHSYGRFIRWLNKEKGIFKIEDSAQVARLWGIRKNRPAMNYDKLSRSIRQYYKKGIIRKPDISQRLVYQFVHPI
Outline: as §1

ETV7 = biological target: T5, ETV7 (Homo sapiens, UniProt Q9Y603 1-341)
T5 sequence: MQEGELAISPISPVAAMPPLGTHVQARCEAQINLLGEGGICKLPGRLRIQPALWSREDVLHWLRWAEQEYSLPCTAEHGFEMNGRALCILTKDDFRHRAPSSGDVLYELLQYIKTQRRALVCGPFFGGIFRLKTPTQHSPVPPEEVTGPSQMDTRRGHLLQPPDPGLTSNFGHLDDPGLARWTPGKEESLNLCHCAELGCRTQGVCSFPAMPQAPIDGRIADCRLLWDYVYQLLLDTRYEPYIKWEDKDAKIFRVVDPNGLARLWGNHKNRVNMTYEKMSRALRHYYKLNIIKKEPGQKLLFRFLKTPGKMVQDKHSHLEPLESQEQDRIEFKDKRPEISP
Outline: as §1

ELF5 = biological target: T6, ELF5 (Homo sapiens, UniProt Q9UKW6-2 1-255)
T6 sequence: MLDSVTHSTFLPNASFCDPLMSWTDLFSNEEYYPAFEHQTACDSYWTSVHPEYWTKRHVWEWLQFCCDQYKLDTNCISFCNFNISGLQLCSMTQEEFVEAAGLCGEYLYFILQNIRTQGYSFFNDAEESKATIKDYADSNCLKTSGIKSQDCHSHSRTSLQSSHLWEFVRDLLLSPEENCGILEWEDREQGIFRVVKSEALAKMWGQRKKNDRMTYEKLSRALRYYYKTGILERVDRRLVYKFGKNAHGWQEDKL
Outline: as §1

ETV3 = biological target: T7, ETV3 (Homo sapiens, UniProt P41162-2 1-143)
T7 sequence: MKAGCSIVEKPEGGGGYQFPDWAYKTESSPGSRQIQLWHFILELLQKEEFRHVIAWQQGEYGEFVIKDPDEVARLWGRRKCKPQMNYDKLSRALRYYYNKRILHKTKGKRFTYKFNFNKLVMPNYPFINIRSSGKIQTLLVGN
Outline: as §1

ETV6 = ETV6 (Homo sapiens, UniProt P41212 1-452)
Outline: as §1

Sequence of ETV6 (P41212 whole entry): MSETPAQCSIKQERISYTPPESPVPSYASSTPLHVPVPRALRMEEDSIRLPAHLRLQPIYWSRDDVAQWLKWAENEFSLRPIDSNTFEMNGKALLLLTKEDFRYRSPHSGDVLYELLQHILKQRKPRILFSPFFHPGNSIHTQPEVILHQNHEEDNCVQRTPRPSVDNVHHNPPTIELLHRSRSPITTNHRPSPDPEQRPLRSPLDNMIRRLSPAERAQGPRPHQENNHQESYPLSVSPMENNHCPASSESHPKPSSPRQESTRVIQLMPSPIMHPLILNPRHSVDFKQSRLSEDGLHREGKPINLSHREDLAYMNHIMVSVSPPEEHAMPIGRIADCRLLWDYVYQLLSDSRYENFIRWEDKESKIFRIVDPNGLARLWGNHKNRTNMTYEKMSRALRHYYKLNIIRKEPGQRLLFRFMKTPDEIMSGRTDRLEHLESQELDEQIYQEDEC

| Sequence | binding signal (ERF) | binding signal (ETV3L) | binding signal (ETS2) | binding signal (SPDEF) | binding signal (ETV7) | binding signal (ELF5) | binding signal (ETV3) | binding signal (ETV6) |
| --- | --- | --- | --- | --- | --- | --- | --- | --- |
| GTAAAA | 1.13 fold enrichment (6-mer frequency, TF over GST control) | 1.14 fold enrichment (6-mer frequency, TF over GST control) | 1.13 fold enrichment (6-mer frequency, TF over GST control) | 1.09 fold enrichment (6-mer frequency, TF over GST control) | 1.18 fold enrichment (6-mer frequency, TF over GST control) | 1.18 fold enrichment (6-mer frequency, TF over GST control) | 1.16 fold enrichment (6-mer frequency, TF over GST control) | 1.14 fold enrichment (6-mer frequency, TF over GST control) |
| TTATGT | 1.29 fold enrichment (6-mer frequency, TF over GST control) | 1.26 fold enrichment (6-mer frequency, TF over GST control) | 1.3 fold enrichment (6-mer frequency, TF over GST control) | 1.36 fold enrichment (6-mer frequency, TF over GST control) | 1.3 fold enrichment (6-mer frequency, TF over GST control) | 1.23 fold enrichment (6-mer frequency, TF over GST control) | 1.34 fold enrichment (6-mer frequency, TF over GST control) | 1.43 fold enrichment (6-mer frequency, TF over GST control) |
| TTATCT | 1.23 fold enrichment (6-mer frequency, TF over GST control) | 1.44 fold enrichment (6-mer frequency, TF over GST control) | 1.35 fold enrichment (6-mer frequency, TF over GST control) | 1.24 fold enrichment (6-mer frequency, TF over GST control) | 1.15 fold enrichment (6-mer frequency, TF over GST control) | 1.22 fold enrichment (6-mer frequency, TF over GST control) | 1.28 fold enrichment (6-mer frequency, TF over GST control) | 1.25 fold enrichment (6-mer frequency, TF over GST control) |
| TAACCT | 1.35 fold enrichment (6-mer frequency, TF over GST control) | 1.28 fold enrichment (6-mer frequency, TF over GST control) | 1.31 fold enrichment (6-mer frequency, TF over GST control) | 1.23 fold enrichment (6-mer frequency, TF over GST control) | 1.26 fold enrichment (6-mer frequency, TF over GST control) | 1.29 fold enrichment (6-mer frequency, TF over GST control) | 1.31 fold enrichment (6-mer frequency, TF over GST control) | 1.23 fold enrichment (6-mer frequency, TF over GST control) |
| AACTCA | 1.18 fold enrichment (6-mer frequency, TF over GST control) | 1.18 fold enrichment (6-mer frequency, TF over GST control) | 1.28 fold enrichment (6-mer frequency, TF over GST control) | 1.22 fold enrichment (6-mer frequency, TF over GST control) | 1.2 fold enrichment (6-mer frequency, TF over GST control) | 1.22 fold enrichment (6-mer frequency, TF over GST control) | 1.26 fold enrichment (6-mer frequency, TF over GST control) | 1.34 fold enrichment (6-mer frequency, TF over GST control) |
| TCTTGG | 1.4 fold enrichment (6-mer frequency, TF over GST control) | 1.43 fold enrichment (6-mer frequency, TF over GST control) | 1.27 fold enrichment (6-mer frequency, TF over GST control) | 1.27 fold enrichment (6-mer frequency, TF over GST control) | 1.38 fold enrichment (6-mer frequency, TF over GST control) | 1.31 fold enrichment (6-mer frequency, TF over GST control) | 1.29 fold enrichment (6-mer frequency, TF over GST control) | 1.19 fold enrichment (6-mer frequency, TF over GST control) |
| TCTCCT | 1.34 fold enrichment (6-mer frequency, TF over GST control) | 1.73 fold enrichment (6-mer frequency, TF over GST control) | 1.52 fold enrichment (6-mer frequency, TF over GST control) | 1.32 fold enrichment (6-mer frequency, TF over GST control) | 1.46 fold enrichment (6-mer frequency, TF over GST control) | 1.41 fold enrichment (6-mer frequency, TF over GST control) | 1.41 fold enrichment (6-mer frequency, TF over GST control) | 1.44 fold enrichment (6-mer frequency, TF over GST control) |
| ATTTGC | 1.32 fold enrichment (6-mer frequency, TF over GST control) | 1.26 fold enrichment (6-mer frequency, TF over GST control) | 1.28 fold enrichment (6-mer frequency, TF over GST control) | 1.27 fold enrichment (6-mer frequency, TF over GST control) | 1.43 fold enrichment (6-mer frequency, TF over GST control) | 1.25 fold enrichment (6-mer frequency, TF over GST control) | 1.37 fold enrichment (6-mer frequency, TF over GST control) | 1.27 fold enrichment (6-mer frequency, TF over GST control) |
